Assay results reported in PMC11062922 (Nature Chemical Biology, 2023).
Where two headings read alike, the source gives them in different places.

Legend:
Parameters in all cases: species or system human, MV4-11 + K-562 + COLO205 + SK-N-BE2 + OVCAR-8
[1] = tested on: JAK2; conditions: read-out: apparent Kd, compound concentrations: 100 nM and 1000 nM (sheet 'Samples'), n = 1
[2] = tested on: BMPR1B; conditions: read-out: apparent Kd, compound concentrations: 100 nM and 1000 nM (sheet 'Samples'), n = 1
[3] = tested on: TGFBR1; conditions: read-out: apparent Kd, compound concentrations: 100 nM and 1000 nM (sheet 'Samples'), n = 1
[4] = tested on: BTK; conditions: read-out: apparent Kd; compound concentrations: 100 nM and 1000 nM (sheet 'Samples'), CATDS: 1.37109395342906E-2; n = 1
[5] = tested on: CDK17; conditions: read-out: apparent Kd; compound concentrations: 100 nM and 1000 nM (sheet 'Samples'), CATDS: 3.3819881865538602E-2; n = 1
[6] = tested on: EPHB6; conditions: read-out: apparent Kd, compound concentrations: 100 nM and 1000 nM (sheet 'Samples'), n = 1
[7] = tested on: FLT4; conditions: read-out: apparent Kd, n = 1
[8] = tested on: PLK4; conditions: read-out: apparent Kd, compound concentrations: 100 nM and 1000 nM (sheet 'Samples'), n = 1
[9] = tested on: PRKD2; conditions: read-out: apparent Kd, compound concentrations: 100 nM and 1000 nM (sheet 'Samples'), n = 1
[10] = tested on: PRKD3; conditions: read-out: apparent Kd, compound concentrations: 100 nM and 1000 nM (sheet 'Samples'), n = 1
[11] = tested on: AURKB; conditions: read-out: apparent Kd, compound concentrations: 100 nM and 1000 nM (sheet 'Samples'), n = 1
[12] = tested on: DDR2; conditions: read-out: apparent Kd; compound concentrations: 100 nM and 1000 nM (sheet 'Samples'), CATDS: 2.76833558022507E-2; n = 1
[13] = tested on: EPHB1; conditions: read-out: apparent Kd; compound concentrations: 100 nM and 1000 nM (sheet 'Samples'), CATDS: 2.3499572328162702E-2; n = 1
[14] = tested on: MAPK9; conditions: read-out: apparent Kd; compound concentrations:100 nM and 1000 nM (sheet 'Samples'); n = 1
[15] = tested on: MAPK14; conditions: read-out: apparent Kd; compound concentrations: 100 nM and 1000 nM (sheet 'Samples'), CATDS: 0.140639496900372; n = 1

O=C1N=C(NCCc2cccc(Cl)c2)S/C1=C\c1ccc2ncccc2c1 [RO4509201-000] was tested, and the potency estimated from few doses ([1]; CATDS: 7.2632093710390006E-2) was 736 nM.
Work on COc1cccc(-n2ncc3c(N/N=C/c4ccc(C(=O)NCCN(C)C)cc4)ncnc32)c1.Cl [GW784307A] yielded a potency estimated from few doses ([2]; CATDS: 3.8430447981996803E-2) of 486 nM and a potency estimated from few doses ([3]; CATDS: 3.91809843911003E-2) of 460 nM.
Work on CC(C)c1nc(-c2cccc(NS(=O)(=O)c3ccccc3)c2)c(-c2ccnc(Nc3ccc4c(c3)CN(C)CC4)n2)s1 [GSK1649598A] yielded a potency estimated from few doses [4] of 1210 nM, a potency estimated from few doses [5] of 124 nM and a potency estimated from few doses ([6]; CATDS: 1.8057075383437201E-2) of 489 nM. For the same molecule, the potency estimated from few doses ([7]; compound concentrations: 100 nM and 1000 nM (sheet 'Samples'), CATDS: 1.55100813228086E-2) was 772 nM, the potency estimated from few doses ([8]; CATDS: 4.8867140762819797E-2) was 66.8 nM and the potency estimated from few doses ([9]; CATDS: 5.2743679485786801E-2) was 59.3 nM. For the same molecule, the potency estimated from few doses ([10]; CATDS: 3.0357950556932599E-2) was 152 nM.
Work on CN1C(=O)c2ccccc2N(C)c2nc(Nc3cnn(C4CCNCC4)c3)ncc21 [XMD-17-51] yielded a potency estimated from few doses ([11]; CATDS: 0.169613052671825) of 6.84 nM, a potency estimated from few doses ([2]; CATDS: 1.5845545997130402E-2) of 986 nM and a potency estimated from few doses [12] of 189 nM. For the same molecule, the potency estimated from few doses ([1]; CATDS: 1.8456350462982201E-2) was 580 nM, the potency estimated from few doses ([8]; CATDS: 4.7474552673817297E-2) was 56.7 nM and the potency estimated from few doses ([9]; CATDS: 1.4106382440731599E-2) was 1620 nM. For the same molecule, the potency estimated from few doses ([10]; CATDS: 1.40532268775709E-2) was 1650 nM and the potency estimated from few doses ([3]; CATDS: 2.2276499347081799E-2) was 333 nM.
In the case of COc1cc(Nc2ccnc3cc(-c4ccncc4)ccc23)cc(OC)c1OC.Cl [GW494610A], the potency estimated from few doses ([11]; CATDS: 5.7571781244095399E-2) is reported as 90.3 nM, the potency estimated from few doses ([2]; CATDS: 3.91672481095015E-2) is reported as 233 nM and the potency estimated from few doses [13] is reported as 1250 nM. For the same molecule, the potency estimated from few doses ([6]; CATDS: 2.9510558776715799E-2) was 536 nM and the potency estimated from few doses ([3]; CATDS: 2.6595956704932502E-2) was 765 nM.
In the case of COc1ccccc1CNC1=NC(=O)/C(=C/c2ccc3ncccc3c2)S1 [RO4503315-000], the potency estimated from few doses ([1]; CATDS: 8.0204348967342395E-2) is reported as 755 nM.
Molecule Cc1cccc(Nc2nc(NCCN)ncc2C(N)=O)c1 [GSK1292139B] has a potency estimated from few doses ([9]; CATDS: 7.4938194739321201E-2) of 1250 nM and a potency estimated from few doses ([10]; CATDS: 6.9928558616796505E-2) of 1540 nM.
CS(=O)(=O)Cc1ccc(Nc2nccc(-c3c(-c4cccc(NC(=O)C5CCCCC5)c4)nn4ncccc34)n2)cc1 [GSK350559A] gave a potency estimated from few doses ([7]; compound concentrations:100 nM and 1000 nM (sheet 'Samples')) of 995 nM and a potency estimated from few doses [14] of 932 nM.
With COc1ccc(-n2cnc3c(N)ncnc32)cc1 [SKF-97236] the potency estimated from few doses [15] was 1390 nM.
